# Test results from PubChem BioAssay AID1159580 (chemical genetic matrix, 2015).
# Out of some 5,500 compounds screened, about 2,000 (36%) were called active. Not shown: some 18% with an inconclusive outcome. The list shows a part of the results. Unmarked numbers belong to inactive results. Rule as the data show it: active = normalized growth mostly below about 0.91 (no sharp cut-off); inconclusive = no clear call, values can overlap the other calls; inactive = mostly above about 0.92.
# Assay: chemical genetic growth profiling, strain panel (AID 1159580);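 also: tested at 20 µM; growth read once vehicle control cultures reached saturation at 30 °C; 1 = growth at the plate median or of vehicle wells; lower values mean less growth of the strain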
# Details: growth OD
# [1] = S. cerevisiae deletion strains, locus YAL013W, strain DEP1, hits give low values
# [2] = S. cerevisiae deletion strains, locus YBR229C, strain ROT2, hits give low values
# [3] = S. cerevisiae deletion strains, locus YDL101C, strain DUN1, hits give low values
# [4] = S. cerevisiae deletion strains, locus YDR150W, strain NUM1, hits give low values
# [5] = S. cerevisiae deletion strains, locus YEL061C, strain CIN8, hits give low values
# [6] = S. cerevisiae deletion strains, locus YGR078C, strain PAC10, hits give low values
# [7] = S. cerevisiae deletion strains, locus YGR229C, strain SMI1, hits give low values
# [8] = S. cerevisiae deletion strains, locus YHR030C, strain SLT2, hits give low values
# [9] = S. cerevisiae deletion strains, locus YHR087W, strain rtc3, hits give low values
# [10] = S. cerevisiae deletion strains, locus YJR043C, strain POL32, hits give low values
# [11] = S. cerevisiae deletion strains, locus YJR075W, strain HOC1, hits give low values
# [12] = S. cerevisiae deletion strains, locus YLR039C, strain RIC1, hits give low values
# [13] = S. cerevisiae deletion strains, locus YLR058C, strain SHM2 (second series), hits give low values
# [14] = S. cerevisiae deletion strains, locus YLR085C, strain ARP6, hits give low values
# [15] = S. cerevisiae deletion strains, locus YLR262C, strain YPT6, hits give low values
# [16] = S. cerevisiae deletion strains, locus YML094W, strain GIM5, hits give low values
# [17] = S. cerevisiae deletion strains, locus YMR219W, strain ESC1, hits give low values
# [18] = S. cerevisiae deletion strains, locus YMR263W, strain SAP30, hits give low values
# [19] = S. cerevisiae deletion strains, locus YNL128W, strain TEP1, hits give low values
# [20] = S. cerevisiae deletion strains, locus YNL153C, strain GIM3, hits give low values
# [21] = S. cerevisiae deletion strains, locus YNL298W, strain CLA4 (second series), hits give low values
# [22] = S. cerevisiae deletion strains, locus YNL322C, strain KRE1, hits give low values
# [23] = S. cerevisiae deletion strains, locus YNR030W, strain Alg12, hits give low values
# [24] = S. cerevisiae deletion strains, locus YPL055C, strain LGE1, hits give low values
# [25] = S. cerevisiae deletion strains, locus YPL241C, strain CIN2, hits give low values
# [26] = S. cerevisiae deletion strains, locus YPR135W, strain CTF4, hits give low values
smiles,measurement,setting,value
CCCCCc1ccc(C(=O)O/N=C\c2c(Cl)cccc2Cl)cc1,normalized growth,[1],0.966
same,normalized growth,[2],0.941
same,normalized growth,"S. cerevisiae deletion strains, locus YCL061C, strain MRC1, hits give low values",0.933
same,normalized growth,[3],1.01
same,normalized growth,"S. cerevisiae deletion strains, locus YDL134C, strain PPH21, hits give low values",0.936
same,normalized growth,[4],1.01
same,normalized growth,[5],0.902 (active)
same,normalized growth,[6],0.959
same,normalized growth,[7],0.929 (active)
same,normalized growth,[8],1.01
same,normalized growth,[9],0.939
same,normalized growth,[10],0.962
same,normalized growth,[11],0.982
same,normalized growth,[12],0.84
same,normalized growth,[13],0.943
same,normalized growth,[14],0.943
same,normalized growth,[15],0.82
same,normalized growth,[16],0.98
same,normalized growth,[17],0.95
same,normalized growth,[18],1.03
same,normalized growth,[19],0.962
same,normalized growth,[20],0.92 (active)
same,normalized growth,[21],0.969
same,normalized growth,[22],0.947
same,normalized growth,[23],0.958
same,normalized growth,"S. cerevisiae deletion strains, locus YOL006C, strain TOP1, hits give low values",0.796
same,normalized growth,[24],0.943
same,normalized growth,[25],0.963
same,normalized growth,[26],1.07
same,normalized growth,"S. cerevisiae strains, strain wild type, hits give low values",0.919
O=[N+]([O-])c1cnc(Sc2n[nH]c(-c3cccs3)n2)s1,normalized growth,[1],0.488 (active)
same,normalized growth,[2],0.258 (active)
same,normalized growth,[3],0.23 (active)
same,normalized growth,[4],0.347 (active)
same,normalized growth,[5],0.612 (active)
same,normalized growth,[6],0.214 (active)
same,normalized growth,[7],0.974
same,normalized growth,[8],0.312 (active)
same,normalized growth,[9],0.377 (active)
same,normalized growth,[10],0.602 (active)
same,normalized growth,[11],0.224 (active)
same,normalized growth,"S. cerevisiae deletion strains, locus YKL190W, strain CNB1, hits give low values",0.715 (active)
same,normalized growth,[12],0.426 (active)
same,normalized growth,[13],0.404 (active)
same,normalized growth,[14],0.152 (active)
same,normalized growth,[15],0.596 (active)
same,normalized growth,[16],0.573 (active)
same,normalized growth,[17],0.35 (active)
same,normalized growth,[18],0.194 (active)
same,normalized growth,[19],0.876 (active)
same,normalized growth,[20],0.215 (active)
same,normalized growth,[21],0.352 (active)
same,normalized growth,[22],0.927 (active)
same,normalized growth,[23],0.508 (active)
same,normalized growth,[24],0.126 (active)
same,normalized growth,[25],0.36 (active)
same,normalized growth,[26],0.319 (active)
